Experiment [1] in a line: antimalarial activity against Dd2 strain (AID 2302;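 active means growth inhibition above 50% at the single 2 µM test dose, taken to imply half-maximal potency below 2 µM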;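 further: 0% = DMSO untreated growth and 100% = chloroquine plus artemisinin killed control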). As to conditions: P. falciparum Dd2 in RBCs, LDH growth readout, 72 h; at 2 µM; stronger effect = higher value.
Experiment [2] can be described thus: HepG2 cytotoxicity, primary screen, cytotoxicity control for P. falciparum antimalarial project, cell-based, ATP luminescence (AID 2303;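 active means inhibition above 50%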;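 further: 0% = DMSO wells and 100% = digitonin-killed cells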). To be noted: HepG2 viability, 24-48 h, at 10 µM, stronger effect = higher value.
The target of experiment [3] is L-lactate dehydrogenase (Plasmodium falciparum (isolate CDC / Honduras)) (UniProt Q27743). Put plainly: PfLDH activity inhibition – cell lysate, 3D7 strain, counter-screen for P. falciparum growth inhibition project (AID 2304).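 Further: 0% = vehicle and 100% = reference inhibitor.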 As to conditions: P. falciparum 3D7 crude extract, LDH APAD/NBT absorbance; at 2 µM; stronger effect = higher value. (In general: Counterscreens check selectivity or assay interference.)
Sequence of L-lactate dehydrogenase (Plasmodium falciparum (isolate CDC / Honduras)) (Q27743 whole entry, looked up): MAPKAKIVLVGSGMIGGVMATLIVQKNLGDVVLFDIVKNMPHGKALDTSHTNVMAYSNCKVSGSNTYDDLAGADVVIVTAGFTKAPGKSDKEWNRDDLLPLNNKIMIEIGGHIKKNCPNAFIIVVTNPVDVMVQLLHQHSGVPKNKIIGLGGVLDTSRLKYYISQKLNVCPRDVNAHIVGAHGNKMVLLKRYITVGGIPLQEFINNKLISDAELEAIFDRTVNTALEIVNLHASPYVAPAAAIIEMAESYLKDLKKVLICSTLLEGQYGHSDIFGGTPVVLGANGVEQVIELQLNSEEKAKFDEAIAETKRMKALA

Experiment [4] is described as follows: inhibition of 3D7 malaria parasite growth – strain 3D7 (AID 2306).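 Further: 0% = DMSO wells and 100% = chloroquine plus artemisinin control wells.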 To be noted: P. falciparum 3D7 erythrocytic growth, LDH absorbance, 72 h; at 2 µM; stronger effect = higher value.
Experiment [5] addresses Calcium-dependent protein kinase 1 (Plasmodium falciparum (isolate 3D7)) (UniProt P62344). Put plainly: PfCDPK1 kinase inhibitors, biochemical, TCAMS library (AID 1159585; cut-off not given, nearly all actives have IC50 up to about 0.98 µM;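 further: inhibitors leave more ATP so luminescence rises with inhibition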). To be noted: recombinant PfCDPK1, Kinase-Glo ATP depletion luminescence. In general terms: In Kinase-Glo more light means more ATP remaining.
The target of experiment [6] is Plasmodium falciparum protein kinase 6 (PK6, PF3D7_1337100) (UniProt Q8IDW1). The experiment is described as follows: PfPK6 kinase inhibitors, biochemical, TCAMS library (AID 1159586). As to conditions: recombinant PfPK6, Kinase-Glo ATP depletion luminescence.
Sequence of Plasmodium falciparum protein kinase 6 (PK6, PF3D7_1337100) (Q8IDW1 1-305): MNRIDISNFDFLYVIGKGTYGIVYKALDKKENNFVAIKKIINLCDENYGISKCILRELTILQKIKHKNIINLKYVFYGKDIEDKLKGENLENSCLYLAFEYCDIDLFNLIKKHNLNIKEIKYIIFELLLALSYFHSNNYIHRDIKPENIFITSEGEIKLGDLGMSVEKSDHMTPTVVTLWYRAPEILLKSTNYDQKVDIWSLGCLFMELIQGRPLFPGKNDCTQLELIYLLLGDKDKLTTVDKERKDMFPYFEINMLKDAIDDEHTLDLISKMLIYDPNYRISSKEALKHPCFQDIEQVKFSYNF
Experiment [7] addresses Protein kinase 7 (PK7), Plasmodium falciparum 3D7 (PF3D7_0213400) (UniProt Q7YTF7). The experiment is described as follows: inhibition of Plasmodium PK7 catalytic activity – biochemical, TCAMS antimalarial set, Kinase-Glo luminescence (AID 1159587). As to conditions: recombinant PfPK7, Kinase-Glo ATP depletion luminescence.
Experiment [8] deals with Calcium-dependent protein kinase 4 (Plasmodium falciparum (isolate 3D7)) (UniProt Q8IBS5). The experiment is described as follows: PfCDPK4 kinase inhibitors, biochemical, TCAMS library (AID 1159588; cut-off not given, nearly all actives have IC50 up to about 0.91 µM). To be noted: recombinant PfCDPK4, Kinase-Glo ATP depletion luminescence.
Sequence of Calcium-dependent protein kinase 4 (Plasmodium falciparum (isolate 3D7)) (Q8IBS5 whole entry, looked up): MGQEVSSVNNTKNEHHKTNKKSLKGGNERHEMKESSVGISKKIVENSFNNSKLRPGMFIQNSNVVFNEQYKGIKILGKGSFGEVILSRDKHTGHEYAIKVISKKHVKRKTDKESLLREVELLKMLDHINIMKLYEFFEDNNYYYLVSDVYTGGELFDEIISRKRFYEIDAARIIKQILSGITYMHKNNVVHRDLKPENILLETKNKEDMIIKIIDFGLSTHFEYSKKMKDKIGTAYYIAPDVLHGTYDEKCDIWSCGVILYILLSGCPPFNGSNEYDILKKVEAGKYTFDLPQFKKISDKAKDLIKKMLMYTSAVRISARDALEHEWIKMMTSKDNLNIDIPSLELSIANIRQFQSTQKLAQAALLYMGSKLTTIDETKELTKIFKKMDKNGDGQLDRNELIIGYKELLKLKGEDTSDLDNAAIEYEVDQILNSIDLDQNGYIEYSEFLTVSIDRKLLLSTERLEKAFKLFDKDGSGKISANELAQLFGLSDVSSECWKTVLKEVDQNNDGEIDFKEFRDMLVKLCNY

The inhibition is the drop in the measured response relative to a control, in per cent.

A number with no mark means an inactive call. For some of these results: Potency and affinity values are given separately. Calls of active or inactive are those of the source. Unless noted, how the calls were made is not given here.

Sequence of Protein kinase 7 (PK7), Plasmodium falciparum 3D7 (PF3D7_0213400) (Q7YTF7 1-343): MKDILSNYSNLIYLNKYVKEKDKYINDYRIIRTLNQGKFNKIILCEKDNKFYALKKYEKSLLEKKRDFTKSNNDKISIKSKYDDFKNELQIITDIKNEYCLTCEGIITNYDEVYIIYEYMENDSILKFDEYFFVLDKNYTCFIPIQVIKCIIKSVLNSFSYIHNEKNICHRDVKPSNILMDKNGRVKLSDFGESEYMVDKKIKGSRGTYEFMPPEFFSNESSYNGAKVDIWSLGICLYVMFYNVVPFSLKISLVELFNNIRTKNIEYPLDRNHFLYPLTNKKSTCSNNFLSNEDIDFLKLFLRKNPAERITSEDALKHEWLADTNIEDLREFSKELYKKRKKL
Sequence of Calcium-dependent protein kinase 1 (Plasmodium falciparum (isolate 3D7)) (P62344 whole entry, looked up): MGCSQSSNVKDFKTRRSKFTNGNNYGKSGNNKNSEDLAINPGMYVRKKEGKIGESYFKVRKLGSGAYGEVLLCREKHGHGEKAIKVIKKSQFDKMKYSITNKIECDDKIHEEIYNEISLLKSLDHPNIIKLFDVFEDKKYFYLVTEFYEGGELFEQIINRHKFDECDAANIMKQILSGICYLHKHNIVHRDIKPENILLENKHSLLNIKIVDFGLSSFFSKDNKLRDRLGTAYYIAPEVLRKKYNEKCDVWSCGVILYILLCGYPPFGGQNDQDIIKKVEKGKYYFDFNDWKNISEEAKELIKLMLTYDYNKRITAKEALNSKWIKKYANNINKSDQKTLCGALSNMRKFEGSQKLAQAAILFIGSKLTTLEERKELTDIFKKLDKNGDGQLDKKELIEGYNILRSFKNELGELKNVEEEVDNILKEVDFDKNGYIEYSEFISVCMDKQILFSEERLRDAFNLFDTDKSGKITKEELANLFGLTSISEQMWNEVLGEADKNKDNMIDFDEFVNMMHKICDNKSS

Regarding `Nc1ncc(-c2cccc(CCN3CCOCC3)c2)cc1-c1nc2ccc(Br)cc2[nH]1`, the figures for the growth inhibition in experiment [1] and in experiment [4] were 98% (active) and 101% (active), respectively. In addition, the inhibition in experiment [2] was 60% (active); in experiment [3], 4%. Besides, the outcome in experiment [5], in experiment [6], in experiment [7] and in experiment [8] was inactive.
`CCC(CSC1CCCCC1)N(C)CCN(C)C(CC)CSC1CCCCC1` (stereo not given): the growth inhibition in experiment [1] and in experiment [4] was 98% (active) in each case. For the same compound, the inhibition is 84% (active) in experiment [2] and -4% in experiment [3]. Further, the outcome in experiment [5], in experiment [6], in experiment [7] and in experiment [8] was inactive.
Turning to `NC(N)=NN=Cc1c2ccccc2c(Cl)c2c(Cl)cccc12`, the growth inhibition in experiment [1] is 72% (active); in experiment [4] it was 91% (active). Besides, the inhibition is 71% (active) in experiment [2] and -3% in experiment [3]. In addition, the result in experiment [5], in experiment [6], in experiment [7] and in experiment [8] was inactive.
`COc1ccc(CCN(C)CCOc2ccc(NC(=O)COc3ccc4sc5ccccc5c(=O)c4c3)cc2)cc1OC`: the growth inhibition is 91% (active) in experiment [1] and 100% (active) in experiment [4]. For the same compound, the inhibition was 99% (active) in experiment [2] and -1% in experiment [3]. Further, the result in experiment [5], in experiment [6], in experiment [7] and in experiment [8] was inactive.
`CCC1CN2CCc3c([nH]c4ccccc34)C2CC1CC1=NCCc2c1[nH]c1ccccc21` (stereo not given): the growth inhibition is 47% in experiment [1] and 100% (active) in experiment [4]. The inhibition in experiment [2] is 20%; in experiment [3] it was -8%. Besides, the outcome in experiment [5], in experiment [6], in experiment [7] and in experiment [8] was inactive.
Consider `CS(=O)(=O)c1cccc(-c2cnc3[nH]cc(-c4ccc(CCC(=O)O)cc4)c3c2)c1`, for which the growth inhibition is 99% (active) in experiment [1] and 97% (active) in experiment [4]. The inhibition in experiment [2] is 1%; in experiment [3], -6%. For the same compound, the outcome in experiment [5], in experiment [6], in experiment [7] and in experiment [8] was inactive.
Regarding `O=C(Nc1cccc(-c2ccc(-c3nc4ccccc4[nH]3)cc2)c1)Nc1ccc(F)c(F)c1F`, the growth inhibition in experiment [1] was 38%; in experiment [4] it was 100% (active). Moreover, the results for the inhibition in experiment [2] and in experiment [3] were 45% and 5%, respectively. In addition, the result in experiment [5], in experiment [6], in experiment [7] and in experiment [8] was inactive.
Take `CCCCCCC(C)c1cc(OCCN(CC)CC)c2c(c1)OC(C)(C)C=C2c1ccncc1` (stereo not given): the growth inhibition in experiment [1] was 71% (active); in experiment [4] it was 90% (active). The inhibition in experiment [2] is 14%; in experiment [3] it was -1%. In addition, the result in experiment [5], in experiment [6], in experiment [7] and in experiment [8] was inactive.
On to `COc1nc2c(CCN3CC[C@H](NCc4cc(C#N)c5c(c4)OCCO5)[C@H](O)C3)ccnc2cc1F`, for which the growth inhibition in experiment [1] was 41%; in experiment [4], 95% (active). The inhibition in experiment [2] is 18%; in experiment [3], -3%. Also, the result in experiment [5], in experiment [6], in experiment [7] and in experiment [8] was inactive.
In the case of `Cc1cccc(C)c1N1CCN(C2CCC(NC(=O)/C=C/c3ccccc3)CC2)CC1` (stereo not given), the growth inhibition in experiment [1] was 34%; in experiment [4] it was 83% (active). Further, the results for the inhibition in experiment [2] and in experiment [3] were 38% and -2%, respectively. Besides, the result in experiment [5], in experiment [6], in experiment [7] and in experiment [8] was inactive.
On to `CCN(c1ccccc1)S(=O)(=O)c1ccc(NC(=O)c2cc(-c3cc(C)ccc3O)n[nH]2)cc1`, for which the growth inhibition in experiment [1] is 55% (active); in experiment [4], 99% (active). In addition, the values for the inhibition in experiment [2] and in experiment [3] were 49% and -3%, respectively. Moreover, the result in experiment [5], in experiment [6], in experiment [7] and in experiment [8] was inactive.
As to `O=C1COc2ccc3ccccc3c21`, the growth inhibition is 3% in experiment [1] and 99% (active) in experiment [4]. Besides, the inhibition was -3% in experiment [2] and 6% in experiment [3]. In addition, the result in experiment [5], in experiment [6], in experiment [7] and in experiment [8] was inactive.
For `COc1ccc2nccc([C@@H](O)CN3CCC(NCc4cc5oc(=O)[nH]c5cc4F)CC3)c2c1`, the results for the growth inhibition in experiment [1] and in experiment [4] were 4% and 99% (active), respectively. In addition, the inhibition in experiment [2] is -9%; in experiment [3], -2%. In addition, the result in experiment [5], in experiment [6], in experiment [7] and in experiment [8] was inactive.
Consider `O=C(c1cccs1)N1N=C(c2cccs2)CC1c1cccc([N+](=O)[O-])c1` (stereo not given), for which the values for the growth inhibition in experiment [1] and in experiment [4] were 27% and 95% (active), respectively. In addition, the inhibition in experiment [2] is 5%; in experiment [3] it was -10%. Also, the result in experiment [5], in experiment [6], in experiment [7] and in experiment [8] was inactive.
Consider `NC1=NC(c2ccccc2)(c2ccccc2)C(=O)N1CC=Cc1ccccc1`, for which the growth inhibition was 70% (active) in experiment [1] and 98% (active) in experiment [4]. The inhibition was 23% in experiment [2] and -3% in experiment [3]. In addition, the result in experiment [5], in experiment [6], in experiment [7] and in experiment [8] was inactive.
On to `Cc1cc(C)cc(N2C(N)=NC(N)=NC2(C)C)c1`, for which the results for the growth inhibition in experiment [1] and in experiment [4] were 6% and 93% (active), respectively. Also, the inhibition in experiment [2] is 58% (active); in experiment [3], -4%. In addition, the outcome in experiment [5], in experiment [6], in experiment [7] and in experiment [8] was inactive.
Consider `CC(CN(C)C)C(=O)Nc1ccc(-c2ccc(-c3nc4ccc(F)cc4[nH]3)cc2)cc1` (stereo not given), for which the growth inhibition was 95% (active) in experiment [1] and 101% (active) in experiment [4]. In addition, the values for the inhibition in experiment [2] and in experiment [3] were 14% and -2%, respectively. Moreover, the result in experiment [5], in experiment [6], in experiment [7] and in experiment [8] was inactive.
As to `CON=Cc1sc(CNCCCNc2cc(=O)c3ccccc3[nH]2)c(C)c1Br`, the results for the growth inhibition in experiment [1] and in experiment [4] were 63% (active) and 96% (active), respectively. The inhibition was -8% in experiment [2] and -1% in experiment [3]. For the same compound, the outcome in experiment [5], in experiment [6], in experiment [7] and in experiment [8] was inactive.
As to `Cc1nc(NC2=NCN(CCCN3CCOCC3)CN2)nc2c(C)cccc12`, the growth inhibition is 62% (active) in experiment [1] and 89% (active) in experiment [4]. Also, the inhibition in experiment [2] is 17%; in experiment [3], 4%. Besides, the result in experiment [5], in experiment [6], in experiment [7] and in experiment [8] was inactive.
With `Cc1ccc(NC(=O)c2ccc3ncccc3c2)cc1OC1CCN(Cc2ccsc2)CC1`, the growth inhibition in experiment [1] is 29%; in experiment [4], 93% (active). Further, the inhibition in experiment [2] was 21%; in experiment [3], -2%. Also, the result in experiment [5], in experiment [6], in experiment [7] and in experiment [8] was inactive.

The values above are taken from PubChem BioAssay.
